Rows were chosen to be rich in hits. Some 2.9% of all compounds tested hit in one or more screens of this group.
EBNA-1 inhibitor: blocks EBNA-1 binding to DNA; EBNA-1 DNA binding, fluorescence polarization; inhibition, % at 14.8 µM; 300,000 tested, 0.34% active; in the data active means inhibition above about 28%
pPAFAH inh: inhibitors of human plasma PAF acetylhydrolase (pPAFAH); 330,000 tested, 1.5% active; AID 463082; Q13093; inhibition, % at 3.39 µM; recombinant pPAFAH, FP-rhodamine probe fluorescence polarization;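 active means inhibition above the mean inhibition across the screen plus 3 SD, cut at about 25% in these data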;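 further: inhibitors block binding of the rhodamine activity-based probe so polarization drops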
PAFAH1B2 FP inh: inhibitors of human PAFAH1B2. P68402. recombinant PAFAH1B2, FP-rhodamine activity probe, fluorescence polarization. inhibition, % at 3.39 µM. 340,000 tested, 1.2% active;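 active means inhibition above the mean of all tested compounds plus 3 SD, cut at about 24% in these data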
PAFAH2 inh: PAFAH2 (human) inhibition | inhibition, % at 3.39 µM | Q99487 | 340,000 tested, 0.99% active | recombinant PAFAH2, FP-rhodamine activity probe, fluorescence polarization;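 active means inhibition above the mean over all tested compounds plus 3 SD, cut at about 30% in these data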;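 further: inhibitors block probe labeling of enzyme so polarization drops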
PAFAH1B3 FP inh: inhibitors of human PAFAH1B3; Q15102; recombinant PAFAH1B3, FP-rhodamine probe, fluorescence polarization; inhibition, % at 3.39 µM; 340,000 tested, 0.28% active; AID 492972;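 active means inhibition above the screen-wide average of all tested compounds plus 3 SD, cut at about 25% in these data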
Target sequence (Q15102 whole entry, looked up): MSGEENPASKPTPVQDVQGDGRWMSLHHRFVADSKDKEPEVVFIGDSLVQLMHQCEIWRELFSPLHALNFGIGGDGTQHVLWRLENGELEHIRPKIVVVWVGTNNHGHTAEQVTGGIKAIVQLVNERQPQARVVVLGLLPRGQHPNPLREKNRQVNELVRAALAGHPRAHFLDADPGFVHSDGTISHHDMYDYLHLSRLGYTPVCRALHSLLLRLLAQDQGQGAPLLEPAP
ZTA DNA inh: blocks Epstein-Barr virus ZTA, an EBNA-1 counter-screen; ZTA-DNA binding, fluorescence polarization; P03206; 320,000 tested, 0.15% active; inhibition, % at 11 µM; AID 2234; in the data active means inhibition above about 33%
Target sequence (P03206 whole entry, looked up): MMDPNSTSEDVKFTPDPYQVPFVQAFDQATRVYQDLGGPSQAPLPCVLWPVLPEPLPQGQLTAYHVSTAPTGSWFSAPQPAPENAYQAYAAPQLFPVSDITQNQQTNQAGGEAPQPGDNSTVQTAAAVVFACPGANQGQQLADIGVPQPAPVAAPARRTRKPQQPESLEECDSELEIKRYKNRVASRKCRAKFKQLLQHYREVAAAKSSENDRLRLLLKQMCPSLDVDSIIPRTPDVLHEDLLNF
PAFAH2 confirm: PAFAH2 (human) inhibition, confirmed; shares compounds with PAFAH2 inh; recombinant PAFAH2, FP-rhodamine activity probe, fluorescence polarization; inhibition, % at 3.39 µM; 2,300 tested, 65% active; AID 493030;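 active means mean inhibition over three repeats above a set limit taken from the earlier primary screen, cut at about 30% in these data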;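 further: inhibitor blocks binding of rhodamine activity probe so polarization falls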
Each line names hits and unclear results; the compound was inactive in the other large screens (follow-up assays come after a bar, where shown).

Cc1ccc(NC(=O)COC(=O)c2ccccc2F)cc1S(=O)(=O)N1CCCCC1	PAFAH2 inh 67 (no result: EBNA-1 inhibitor, pPAFAH inh, ZTA DNA inh) | PAFAH2 confirm 59
O=C(COC(=O)c1cccs1)NC1CCCCC1	PAFAH2 inh 76 | PAFAH2 confirm 85
N#CC1(NC(=O)COC(=O)c2ccccc2SCC(=O)N2CCCC2)CCCCC1	PAFAH2 inh 81 | PAFAH2 confirm 80
O=[N+]([O-])c1cccc(-c2noc(-c3cccs3)n2)c1	none
CCN(CC)S(=O)(=O)c1ccc2c(c1)nc(CCC(=O)OCC(=O)N1CCc3ccccc31)n2C	PAFAH2 inh 70.7 | PAFAH2 confirm 81.6
CCC(=O)c1ccc(NC(C)=O)cc1O	none
CC(C)(C)c1ccc(S(=O)(=O)N2CC(C(=O)O)Oc3ccc(Cl)cc32)cc1 (centres undefined)	PAFAH2 inh 34.1 | PAFAH2 confirm inactive
COc1cc(C(=O)OCC(=O)NCCC2=CCCCC2)ccc1OCC(C)C	PAFAH2 inh 41.3 | PAFAH2 confirm 42.8
COc1ccc(S(=O)(=O)N2C(=O)/C(=C3\SC(N)=NC3=O)c3ccccc32)cc1	none
Cn1cccc1CNCC(O)c1ccccc1 (centres undefined)	none
CCc1nc2sc3c(c2c(=O)o1)CCCC3	none
O=C1CCCN1C(=O)COc1ccccc1[N+](=O)[O-]	PAFAH2 inh 30 | PAFAH2 confirm inactive
O=C(COC(=O)c1cccs1)NC1CCCC1	PAFAH2 inh 81 | PAFAH2 confirm 74
O=C(COC(=O)c1ccc(O)cc1)NCCCc1ccccc1	PAFAH2 inh 32 (no result: EBNA-1 inhibitor, pPAFAH inh, ZTA DNA inh) | PAFAH2 confirm inactive
Cc1n[nH]c(C)c1S(=O)(=O)N(C)Cc1ccco1	none (no result: EBNA-1 inhibitor)
Cn1c(C2=C(O)CN(Cc3ccccc3)C2=N)nc2ccccc21	none
Cc1ccc(S(=O)(=O)N2CCCCC2)cc1NC(=O)COC(=O)c1ccccc1F	PAFAH2 inh 52 | PAFAH2 confirm 53
Cc1c(Cl)cccc1N=Cc1ccc([N+](=O)[O-])s1	PAFAH2 inh 71.1 | PAFAH2 confirm inactive
C/C(=N\N1CCN(c2ccccc2)CC1)c1ccc(O)cc1	none (no result: EBNA-1 inhibitor, pPAFAH inh, ZTA DNA inh)
CCOc1ccc(C(=O)OCC(=O)NCc2ccccc2)cc1OCC	PAFAH2 inh 72 (no result: EBNA-1 inhibitor) | PAFAH2 confirm 66
Cc1ccc(S(=O)(=O)N(C)c2ccc(OC(=O)c3cccs3)cc2)cc1C	PAFAH2 inh 34 (no result: EBNA-1 inhibitor) | PAFAH2 confirm inactive
CC1CCCC(NC(=O)COC(=O)c2ccc(Cl)nc2)C1C (centres undefined)	PAFAH2 inh 33 (no result: EBNA-1 inhibitor) | PAFAH2 confirm inactive
Cc1ccc(C(=O)c2ccccc2C(=O)OCC(=O)NC(C)(C)C)cc1	PAFAH2 inh 61.7 | PAFAH2 confirm 50.7
N=C1C(=O)OCC1c1ccccc1NC(=O)CN1CCOCC1 (centres undefined)	none
Cn1nccc1C(=O)OCC(=O)Nc1cccc(Cl)c1	PAFAH2 inh 66 (no result: EBNA-1 inhibitor) | PAFAH2 confirm 52
COc1ccc(C(=O)NCC2CCCO2)cc1S(=O)(=O)N1CCCc2ccccc21 (centres undefined)	none
Cc1ccc(C)c(N2C(=N)S/C(=C\c3ccc(-c4ccccc4C(=O)O)o3)C2=O)c1	none
CC1CC1C(=O)OCC(=O)Nc1cccc(S(=O)(=O)NC2=NCCCCC2)c1 (centres undefined)	PAFAH2 inh 33.6 | PAFAH2 confirm inactive
COc1ccc(N(CCC#N)C(=O)/C(C#N)=C\c2cccs2)cc1	none
COc1cc(/C=C/C(=O)OCC(=O)NCc2ccco2)ccc1O	PAFAH2 inh 65.9 | PAFAH2 confirm 45.5
Cc1cc(NC(=O)CCC(=O)N(CCC(C)C)C(C(=O)NC2CCCC2)c2ccccc2C)no1 (centres undefined)	none
CC(C)(C)c1nc[nH]c(=O)c1Br	PAFAH2 inh 63 | PAFAH2 confirm 41
CC(C(=O)N1CCN(Cc2ccc3c(c2)OCO3)CC1)c1ccc([N+](=O)[O-])cc1 (centres undefined)	none
CN(C)S(=O)(=O)c1cccc(C(=O)OCC(=O)Nc2ccc3c(c2)OCCO3)c1	PAFAH2 inh 41 (no result: EBNA-1 inhibitor) | PAFAH2 confirm 40
Cc1ccc(C2OC34CCCCCC3C(C#N)(C(=N)O4)C2(C#N)C#N)cc1 (centres undefined)	none
O=C(COC(=O)c1ccc2ncsc2c1)Nc1ncc(Cl)cc1Cl	PAFAH2 inh 31 | PAFAH2 confirm inactive
COc1ccccc1/C=C/C(=O)OCC(=O)NCc1ccco1	PAFAH2 inh 61.9 | PAFAH2 confirm 52.8
O=C(COC(=O)c1ccc(Cl)cc1O)NC(=O)C1CCCCC1	none
Cc1ccc(/C=C/C(=O)OCc2nc(N)nc(Nc3ccccc3C)n2)o1	none
Cc1sc2ncnc(SCC(=O)N3CCCC3=O)c2c1C	PAFAH2 inh 81 | PAFAH2 confirm 83
CCN(CC)S(=O)(=O)c1ccc(/C=C/C(=O)OCC(=O)NCc2cccs2)cc1	PAFAH2 inh 93.0 (no result: EBNA-1 inhibitor) | PAFAH2 confirm 80.0
CCC[N+]1(CC#CC(O)(c2ccccc2)C2CCCCC2)CCCCC1 (centres undefined)	none
O=C(C(=NNc1ccccc1)c1ccccc1)c1ccccc1	none (no result: EBNA-1 inhibitor, pPAFAH inh, ZTA DNA inh)
CCS(=O)(=O)c1ccc(O)c(NC(=O)Nc2ccccc2)c1	PAFAH2 inh 45 | PAFAH2 confirm inactive
CCOC(=O)C1=C(c2ccccc2)N=c2s/c(=C\c3cc(OC)c(OC)c(OC)c3)c(=O)n2C1c1cccs1 (centres undefined)	none
O=C(/C=C/c1ccccc1)OCCN=C1NS(=O)(=O)c2ccccc21	PAFAH2 inh 30 | PAFAH2 confirm inactive
COc1ccccc1NC(=O)c1ccccc1NS(=O)(=O)c1cccs1	PAFAH2 inh 44 | PAFAH2 confirm 40
O=C(OCC1COc2ccccc2O1)c1ccccc1F (centres undefined)	PAFAH2 inh 39 | PAFAH2 confirm inactive
CCO[C@@H]1OC(C(=O)Nc2ccccc2)=C[C@H](c2csc3ccccc23)[C@H]1CCCO	none
O=[N+]([O-])c1ccccc1S(=O)(=O)Nc1cccc(-c2ccc(N3CCCC3)nn2)c1	PAFAH2 inh 108.7 | PAFAH2 confirm inactive
CC(=O)Nc1ccc(S(=O)(=O)N2CCC(C(=O)O)(c3ccccc3)CC2)cc1	none
CN(C)S(=O)(=O)c1ccc(C(=O)N2CCN(S(=O)(=O)c3cccs3)CC2)cc1	PAFAH2 inh 42 | PAFAH2 confirm 39
Cc1cc(C)c(S(=O)(=O)Nc2ccccc2C(=O)N2CCCC2)c(C)c1	none
CC(NC(=O)COC(=O)c1ccc(CO)cc1)C1CC2CCC1C2 (centres undefined)	PAFAH2 inh 68 (no result: EBNA-1 inhibitor) | PAFAH2 confirm 64
O=C(O)CCN1C(=O)/C(=C/c2ccc(-c3nc4ccccc4s3)o2)SC1=S	none
CCC(=O)Nc1ccc2c(c1)ncn2-c1ccc(C)cc1	none
O=C(OCc1nnc(-c2ccc([N+](=O)[O-])cc2)o1)c1ccc(F)c(S(=O)(=O)N2CCOCC2)c1	PAFAH2 inh 30 (no result: EBNA-1 inhibitor, pPAFAH inh, ZTA DNA inh) | PAFAH2 confirm inactive

High-throughput results as filed in PubChem.
